Test results: PMC11006913
Positions count from the first letter of the chain named.

What was measured:
Test in all cases: PBM; 200 nM protein, PBS
Settings in all cases: dsDNA, one strand shown
SIX6 [1] = target: T1, SIX6 (Homo sapiens, UniProt O95475 114-200, L167I)
T1 sequence: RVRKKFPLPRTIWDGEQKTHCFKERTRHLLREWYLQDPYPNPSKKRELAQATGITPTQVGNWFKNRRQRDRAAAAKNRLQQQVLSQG

SIX6 [2] = target: T2, SIX6 (Homo sapiens, UniProt O95475 114-200, L143V)
T2 sequence: T1 sequence with L30V, I54L

SIX6 [3] = target: T3, SIX6 (Homo sapiens, UniProt O95475 114-200, H141N)
T3 sequence: T1 sequence with H28N, I54L

SIX6 [4] = target: T4, SIX6 (Homo sapiens, UniProt O95475 114-200, T165P)
T4 sequence: T1 sequence with T52P, I54L

SIX6 [5] = target: T5, SIX6 (Homo sapiens, UniProt O95475 114-200, L167M)
T5 sequence: T1 sequence with I54M

SIX6 [6] = target: T6, SIX6 (Homo sapiens, UniProt O95475 114-200, L143M)
T6 sequence: T1 sequence with L30M, I54L

SIX6 [7] = target: T7, SIX6 (Homo sapiens, UniProt O95475 114-200, L143I)
T7 sequence: T1 sequence with L30I, I54L

SIX6 [8] = target: T8, SIX6 (Homo sapiens, UniProt O95475 114-200, T165G)
T8 sequence: T1 sequence with T52G, I54L

SIX6 [9] = target: T9, SIX6 (Homo sapiens, UniProt O95475 114-200, T139Q)
T9 sequence: T1 sequence with T26Q, I54L

SIX6 [10] = target: T10, SIX6 (Homo sapiens, UniProt O95475 114-200, T165A)
T10 sequence: T1 sequence with T52A, I54L

SIX6 [11] = target: T11, SIX6 (Homo sapiens, UniProt O95475 114-200, L167V)
T11 sequence: T1 sequence with I54V

SIX6 [12] = target: T12, SIX6 (Homo sapiens, UniProt O95475 114-200)
T12 sequence: T1 sequence with I54L

SIX6 [13] = target: T13, SIX6 (Homo sapiens, UniProt O95475 114-200, T165I)
T13 sequence: T1 sequence with T52I, I54L

HOXA2 [14] = target: HOXA2 (Homo sapiens, UniProt O43364 129-215, R185T)
Chain of HOXA2 (Homo sapiens, UniProt O43364 129-215, R185T) (O43364 129-215 R185T): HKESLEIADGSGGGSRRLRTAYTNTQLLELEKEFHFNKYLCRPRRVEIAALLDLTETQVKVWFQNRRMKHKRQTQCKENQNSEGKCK

HOXA2 [15] = target: HOXA2 (Homo sapiens, UniProt O43364 129-215, R185K)
Chain of HOXA2 (Homo sapiens, UniProt O43364 129-215, R185K) (O43364 129-215 R185K): as the sequence (O43364 129-215 R185T) above, with T57K counted along it

HOXA2 [16] = target: HOXA2 (Homo sapiens, UniProt O43364 129-215, Y150S)
Chain of HOXA2 (Homo sapiens, UniProt O43364 129-215, Y150S) (O43364 129-215 Y150S): as the sequence (O43364 129-215 R185T) above, with Y22S, T57R counted along it

HOXA2 [17] = target: HOXA2 (Homo sapiens, UniProt O43364 129-215)
Chain of HOXA2 (Homo sapiens, UniProt O43364 129-215) (O43364 129-215): as the sequence (O43364 129-215 R185T) above, with T57R counted along it

Sequence | binding signal (SIX6 [1]) | binding signal (SIX6 [2]) | binding signal (SIX6 [3]) | binding signal (SIX6 [4]) | binding signal (SIX6 [5]) | binding signal (SIX6 [6]) | binding signal (SIX6 [7]) | binding signal (SIX6 [8]) | binding signal (SIX6 [9]) | binding signal (SIX6 [10]) | binding signal (SIX6 [11]) | binding signal (SIX6 [12]) | binding signal (SIX6 [13]) | binding signal (HOXA2 [14]) | binding signal (HOXA2 [15]) | binding signal (HOXA2 [16]) | binding signal (HOXA2 [17])
CGGCTTCC | 9 upbm affinity estimate (log intensity, higher = more binding, comparable within an allelic series) | 8.76 upbm affinity estimate (log intensity, higher = more binding, comparable within an allelic series) | 8.87 upbm affinity estimate (log intensity, higher = more binding, comparable within an allelic series) | 8.79 upbm affinity estimate (log intensity, higher = more binding, comparable within an allelic series) | 8.83 upbm affinity estimate (log intensity, higher = more binding, comparable within an allelic series) | 9 upbm affinity estimate (log intensity, higher = more binding, comparable within an allelic series) | 8.88 upbm affinity estimate (log intensity, higher = more binding, comparable within an allelic series) | 9 upbm affinity estimate (log intensity, higher = more binding, comparable within an allelic series) | 9.03 upbm affinity estimate (log intensity, higher = more binding, comparable within an allelic series) | 8.96 upbm affinity estimate (log intensity, higher = more binding, comparable within an allelic series) | 8.89 upbm affinity estimate (log intensity, higher = more binding, comparable within an allelic series) | 8.96 upbm affinity estimate (log intensity, higher = more binding, comparable within an allelic series) | 8.91 upbm affinity estimate (log intensity, higher = more binding, comparable within an allelic series) | – | – | – | –
AGCGCAGG | 9.08 upbm affinity estimate (log intensity, higher = more binding, comparable within an allelic series) | 8.96 upbm affinity estimate (log intensity, higher = more binding, comparable within an allelic series) | 9.05 upbm affinity estimate (log intensity, higher = more binding, comparable within an allelic series) | 8.99 upbm affinity estimate (log intensity, higher = more binding, comparable within an allelic series) | 9.06 upbm affinity estimate (log intensity, higher = more binding, comparable within an allelic series) | 9.04 upbm affinity estimate (log intensity, higher = more binding, comparable within an allelic series) | 9.01 upbm affinity estimate (log intensity, higher = more binding, comparable within an allelic series) | 9.15 upbm affinity estimate (log intensity, higher = more binding, comparable within an allelic series) | 9.1 upbm affinity estimate (log intensity, higher = more binding, comparable within an allelic series) | 9.08 upbm affinity estimate (log intensity, higher = more binding, comparable within an allelic series) | 9.04 upbm affinity estimate (log intensity, higher = more binding, comparable within an allelic series) | 9.02 upbm affinity estimate (log intensity, higher = more binding, comparable within an allelic series) | 9.03 upbm affinity estimate (log intensity, higher = more binding, comparable within an allelic series) | – | – | – | –
CGTCGCGC | 9.07 upbm affinity estimate (log intensity, higher = more binding, comparable within an allelic series) | 9.04 upbm affinity estimate (log intensity, higher = more binding, comparable within an allelic series) | 9.11 upbm affinity estimate (log intensity, higher = more binding, comparable within an allelic series) | 9.07 upbm affinity estimate (log intensity, higher = more binding, comparable within an allelic series) | 9 upbm affinity estimate (log intensity, higher = more binding, comparable within an allelic series) | 9.11 upbm affinity estimate (log intensity, higher = more binding, comparable within an allelic series) | 9.05 upbm affinity estimate (log intensity, higher = more binding, comparable within an allelic series) | 9.08 upbm affinity estimate (log intensity, higher = more binding, comparable within an allelic series) | 9.27 upbm affinity estimate (log intensity, higher = more binding, comparable within an allelic series) | 9.17 upbm affinity estimate (log intensity, higher = more binding, comparable within an allelic series) | 8.92 upbm affinity estimate (log intensity, higher = more binding, comparable within an allelic series) | 9.06 upbm affinity estimate (log intensity, higher = more binding, comparable within an allelic series) | 8.97 upbm affinity estimate (log intensity, higher = more binding, comparable within an allelic series) | 7.22 upbm affinity estimate (log intensity, higher = more binding, comparable within an allelic series) | 10.4 upbm affinity estimate (log intensity, higher = more binding, comparable within an allelic series) | 10.5 upbm affinity estimate (log intensity, higher = more binding, comparable within an allelic series) | 7.41 upbm affinity estimate (log intensity, higher = more binding, comparable within an allelic series)
CCCAGCCG | 9.06 upbm affinity estimate (log intensity, higher = more binding, comparable within an allelic series) | 8.82 upbm affinity estimate (log intensity, higher = more binding, comparable within an allelic series) | 9.12 upbm affinity estimate (log intensity, higher = more binding, comparable within an allelic series) | 8.84 upbm affinity estimate (log intensity, higher = more binding, comparable within an allelic series) | 9.01 upbm affinity estimate (log intensity, higher = more binding, comparable within an allelic series) | 8.87 upbm affinity estimate (log intensity, higher = more binding, comparable within an allelic series) | 8.92 upbm affinity estimate (log intensity, higher = more binding, comparable within an allelic series) | 9.07 upbm affinity estimate (log intensity, higher = more binding, comparable within an allelic series) | 9.24 upbm affinity estimate (log intensity, higher = more binding, comparable within an allelic series) | 9.06 upbm affinity estimate (log intensity, higher = more binding, comparable within an allelic series) | 8.98 upbm affinity estimate (log intensity, higher = more binding, comparable within an allelic series) | 9.03 upbm affinity estimate (log intensity, higher = more binding, comparable within an allelic series) | 9.05 upbm affinity estimate (log intensity, higher = more binding, comparable within an allelic series) | – | – | – | –
GCCCTGCC | 8.89 upbm affinity estimate (log intensity, higher = more binding, comparable within an allelic series) | 8.78 upbm affinity estimate (log intensity, higher = more binding, comparable within an allelic series) | 8.91 upbm affinity estimate (log intensity, higher = more binding, comparable within an allelic series) | 8.91 upbm affinity estimate (log intensity, higher = more binding, comparable within an allelic series) | 8.87 upbm affinity estimate (log intensity, higher = more binding, comparable within an allelic series) | 8.9 upbm affinity estimate (log intensity, higher = more binding, comparable within an allelic series) | 8.84 upbm affinity estimate (log intensity, higher = more binding, comparable within an allelic series) | 8.91 upbm affinity estimate (log intensity, higher = more binding, comparable within an allelic series) | 9.01 upbm affinity estimate (log intensity, higher = more binding, comparable within an allelic series) | 8.99 upbm affinity estimate (log intensity, higher = more binding, comparable within an allelic series) | 8.94 upbm affinity estimate (log intensity, higher = more binding, comparable within an allelic series) | 8.87 upbm affinity estimate (log intensity, higher = more binding, comparable within an allelic series) | 8.85 upbm affinity estimate (log intensity, higher = more binding, comparable within an allelic series) | 6.93 upbm affinity estimate (log intensity, higher = more binding, comparable within an allelic series) | 10.3 upbm affinity estimate (log intensity, higher = more binding, comparable within an allelic series) | 10.4 upbm affinity estimate (log intensity, higher = more binding, comparable within an allelic series) | 7.06 upbm affinity estimate (log intensity, higher = more binding, comparable within an allelic series)
